Pf growth 48h = P. falciparum growth inhibition at 48 hours (one generation) | 5.9% of 310,000 active | Potency, µM (titrated, usually from 28.7 µM), without a hit: at the highest dose activity change, negative = inhibition, hits mostly inhibitors | P. falciparum luciferase growth in erythrocytes, 48 h; further: potency means the concentration at half of the fitted maximal effect; on the % scale 0 is the no-effect control and ±100 the full control effect
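Luminescence readout; reporter = integrated firefly luciferase in P. falciparum. RBC culture at 2% hematocrit, 0.1% parasitemia final, 37 C/5% CO2; decreased signal taken as growth inhibition.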
Cycloheximide cs = affects cycloheximide protein synthesis inhibition readout, counter-screen. max response, %. 12% of 300,000 active. cell reporter, cycloheximide protein synthesis inhibition counterscreen; in the data active means max response mostly above about 13%, no sharp cut-off; inactive means mostly below about 14%; further: read at 38.3 µM for the half of the compounds with a filed dose; 0% is about no effect
SARS PLpro yeast = blocks SARS-CoV papain-like protease in a yeast assay. S. cerevisiae expressing SARS-CoV PLpro, growth rescue. Potency, µM (series often up to 32.9 µM), for the others: at the top dose activity, positive = growth rescue, actives largely listed as activators. 0.19% of 330,000 active; calls by dose curve; further: potency means the concentration at half of the fitted maximal effect; 0% is about no effect; nearly all actives have a fitted effect of over 55% in size
Shiga inhibitor = Shiga toxin inhibition | Vero cells, Shiga toxin protein synthesis inhibition reporter | inhibition, % at 38.7 µM | 9.2% of 290,000 active | AID 2315; in the data active means inhibition mostly above about 28%, no sharp cut-off; inactive means mostly below about 43%; further: 0% is about no effect
Pf growth 96h = P. falciparum growth inhibition at 96 hour, primary screen for plastid delayed-death inhibitors; P. falciparum luciferase reporter growth, 96 h; Potency, µM (series often up to 28.7 µM), without a hit: at the highest dose activity change, negative = inhibition, actives largely listed as inhibitors; 6.9% of 320,000 active; AID 504834; further: potency means the concentration at half of the fitted maximal effect; on the % scale 0 is the no-effect control and ±100 the full control effect
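P. falciparum expressing integrated firefly luciferase, in erythrocytes at 2% hematocrit, 0.05% parasitemia, incubated with compounds 96 h at 37 C, 5% CO2. Growth inhibition read as loss of luminescence; two-generation exposure targets delayed-death apicoplast inhibitors.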
AMA1 RON2 block = AMA1-RON2 (P. falciparum) interaction inhibition; AlphaScreen AMA1-biotinylated RON2 peptide binding; Potency, µM (series often up to 58.2 µM), for inactives: at the top dose activity change, negative = inhibition, usual class: inhibitors; 0.2% of 360,000 active; AID 720542;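 further: potency means the concentration at half of the fitted maximal effect; 0% = vehicle wells and -100% = peptide control; nearly all actives have a fitted effect of over 45% in size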
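AMA1 (3D7) with his tag at 25 nM final met compounds first, then biotinylated RON2 peptide at 25 nM; detection used donor plus acceptor beads, 10 µg/mL apiece, read by AlphaScreen after 30 min at room temperature.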
Active calls of the source: *; [ ] = remark or other dose. In the library only some 19% were active in any assay of this set; here they are far more common. Unless noted, the call rests on the fitted dose curve; in most records, active means well fitted curve in the direction sought with a large enough effect; inconclusive means small, poorly fitted or top-dose-only effect, or another doubt; inactive means no such curve, though single readings can be large; an effect the other way counts as inactive or inconclusive.

What do the screens show for `O=C(CCl)Nc1c(C(=O)Nc2ccc3c(c2)OCCO3)oc2ccccc12`?
Pf growth 48h: -5%; Cycloheximide cs: 69*; SARS PLpro yeast: 10%; Shiga inhibitor: 84*; Pf growth 96h: inconclusive; AMA1 RON2 block: -1%

Results for CCOC(=O)[C@]12CCC=C1N(Cc1ccc(Cl)cc1Cl)C(=O)[C@H](CC(=O)N1CCOCC1)C2 ?
AMA1 RON2 block: -1%

Results for CC1CCCN(Cc2cccc(Oc3ccccc3)c2)C1 (centres undefined) ?
Pf growth 48h: inconclusive; Cycloheximide cs: -5; SARS PLpro yeast: 1%; Shiga inhibitor: -9; Pf growth 96h: -9%; AMA1 RON2 block: -3%

How did CCOC(=O)CCC(=O)Nc1ccc(S(=O)(=O)N2CCCCC2)cc1 do in these assays?
Pf growth 48h: -3%; Cycloheximide cs: -3; SARS PLpro yeast: 0%; Shiga inhibitor: -12; Pf growth 96h: 5.2µM*; AMA1 RON2 block: -11%

How did COc1cccc(OCc2nc(-c3ccc(Br)o3)no2)c1 do in these assays?
Pf growth 48h: 14%; Cycloheximide cs: 28*; SARS PLpro yeast: -12%; Shiga inhibitor: 48; Pf growth 96h: 124%; AMA1 RON2 block: -7%

What do the screens show for `COc1ccc(NS(=O)(=O)c2cc(NC(=O)Cc3c(F)cccc3Cl)ccc2OC)cc1`?
Pf growth 48h: 5.9µM*; SARS PLpro yeast: 9%; Pf growth 96h: inconclusive; AMA1 RON2 block: -9%

What do the screens show for `O=C(/C=C/c1ccccc1)N1CCOCC1`?
Pf growth 48h: 18%; Cycloheximide cs: 14; SARS PLpro yeast: -2%; Shiga inhibitor: 6; Pf growth 96h: 3.3µM*; AMA1 RON2 block: -6%

Results for COc1cccc(NCc2cc(=O)oc3cc(C)c(C(C)C)cc23)c1 ?
Pf growth 48h: inconclusive; Cycloheximide cs: 5; SARS PLpro yeast: -3%; Shiga inhibitor: 2; Pf growth 96h: inconclusive; AMA1 RON2 block: -12%

How did Cc1ccc(-c2ccc(=O)[nH]n2)cc1 do in these assays?
Pf growth 48h: -4%; Cycloheximide cs: -1; SARS PLpro yeast: -31%; Shiga inhibitor: -3; Pf growth 96h: -30%; AMA1 RON2 block: -1%

How did CC1=CC(C)C2(COC(=O)Nc3ccccc3)COC(C)C1C2C (centres undefined) do in these assays?
Pf growth 48h: inconclusive; Cycloheximide cs: 13*; SARS PLpro yeast: -2%; Shiga inhibitor: 36; Pf growth 96h: inconclusive; AMA1 RON2 block: -16%

Results for CCCCn1c(SC(C)C(=O)NCC2CCCO2)nc2cc(C(=O)OC)ccc2c1=O (centres undefined) ?
Pf growth 48h: 5.9µM*; SARS PLpro yeast: -2%; Pf growth 96h: 8.3µM*; AMA1 RON2 block: 2%

Results for O=C(Cc1ccccc1)NC(c1ccco1)c1c(O)ccc2ccccc12 (centres undefined) ?
Pf growth 48h: inconclusive; Cycloheximide cs: 16; SARS PLpro yeast: -2%; Shiga inhibitor: 2; Pf growth 96h: 5%; AMA1 RON2 block: -7%

How did COc1cccc(CN(C)C(=O)c2cccc(NC(=O)CC3SC(N4CCCCC4)=NC3=O)c2)c1OC (centres undefined) do in these assays?
Pf growth 48h: 10µM*; SARS PLpro yeast: 1%; Pf growth 96h: 9.3µM*; AMA1 RON2 block: -13%

Results for COc1ccc(N2C(=O)/C(=C\c3ccco3)N=C2SCC(=O)NC(C)C)cc1Cl ?
Pf growth 48h: -30%; Cycloheximide cs: 2; SARS PLpro yeast: -23%; Shiga inhibitor: 7; Pf growth 96h: inconclusive; AMA1 RON2 block: 6%

How did Cc1ccc(-c2[nH]c3cc(C(=O)NCCCn4ccnc4)ccc3c(=O)c2O)cc1 do in these assays?
Pf growth 48h: 13µM*; Cycloheximide cs: -3; SARS PLpro yeast: inconclusive; Shiga inhibitor: -4; Pf growth 96h: inconclusive; AMA1 RON2 block: -3%

How did Cc1cccc(-n2nc3c(c2NC(=O)c2ccc(Br)o2)CSC3)c1 do in these assays?
Pf growth 48h: inconclusive; Cycloheximide cs: -1; SARS PLpro yeast: 2%; Shiga inhibitor: -19; Pf growth 96h: inconclusive; AMA1 RON2 block: 5%

What do the screens show for `Cc1cc(Cl)ccc1NC(=S)NCCC(c1ccccc1)c1ccccc1`?
Pf growth 48h: inconclusive; Cycloheximide cs: 11*; SARS PLpro yeast: 3%; Shiga inhibitor: -5; Pf growth 96h: inconclusive; AMA1 RON2 block: 92%

Results for CCOC(=O)c1sc(N=NC2=C(O)CC(C)(C)CC2=O)c(C(=O)OCC)c1C ?
Pf growth 48h: 3%; Cycloheximide cs: 9; SARS PLpro yeast: 9%; Shiga inhibitor: -13; Pf growth 96h: 2%; AMA1 RON2 block: -5%

Results for CC(C)CCNC(=O)c1cc2c(s1)-c1ccccc1S(=O)(=O)C2 ?
Pf growth 48h: 13%; Cycloheximide cs: 16*; SARS PLpro yeast: 0%; Shiga inhibitor: 15; Pf growth 96h: -9%; AMA1 RON2 block: 6%

What do the screens show for `O=C(c1cc(-c2cccc(O)c2)on1)N1CCCCC1`?
Pf growth 48h: 200%; Cycloheximide cs: 35*; SARS PLpro yeast: 2%; Shiga inhibitor: 37*; Pf growth 96h: inconclusive; AMA1 RON2 block: 12%

Results for COc1ccc(/C=C2\Sc3ccc(C(=O)N4CCCC4)cc3N(C)C2=O)cc1OC ?
Pf growth 48h: 2.3µM*; Cycloheximide cs: 7; SARS PLpro yeast: -4%; Shiga inhibitor: -5; Pf growth 96h: inconclusive; AMA1 RON2 block: 9%

What do the screens show for `CNC(=O)c1nnsc1S(=O)(=O)c1ccc(Cl)cc1`?
Pf growth 48h: inconclusive; Cycloheximide cs: 16; SARS PLpro yeast: -26%; Shiga inhibitor: -1; Pf growth 96h: inconclusive; AMA1 RON2 block: 9%

What do the screens show for `Clc1ccc(-c2csc(N/N=C/c3ccco3)n2)cc1`?
Pf growth 48h: inconclusive; Cycloheximide cs: 38*; SARS PLpro yeast: -2%; Shiga inhibitor: 79*; Pf growth 96h: inconclusive; AMA1 RON2 block: 2%

Results for O=C(Nc1cc(Sc2ccccn2)cc([N+](=O)[O-])c1)c1ccc(Cl)cc1 ?
Pf growth 48h: inconclusive; Cycloheximide cs: 21*; SARS PLpro yeast: 7%; Shiga inhibitor: 57; Pf growth 96h: inconclusive; AMA1 RON2 block: -21%

How did O=C(NCc1cccnc1)NC(=O)c1ccc(Cl)cc1 do in these assays?
Pf growth 48h: 3%; Cycloheximide cs: -1; SARS PLpro yeast: -6%; Shiga inhibitor: 1; Pf growth 96h: -5%; AMA1 RON2 block: -10%

How did COc1ccccc1CNC(=O)C[C@H]1CC[C@@H]2[C@H](COC[C@H](O)CN2Cc2ccc3c(c2)OCO3)O1 do in these assays?
AMA1 RON2 block: -3%

Results for COc1cccc(NC(=S)NCCC(c2ccccc2)c2ccccc2)c1 ?
Pf growth 48h: inconclusive; Cycloheximide cs: 11; SARS PLpro yeast: 27%; Shiga inhibitor: -4; Pf growth 96h: inconclusive; AMA1 RON2 block: -2%

How did O=C(Cn1cc(C(F)(F)F)cc(Cl)c1=O)NCc1ccc(F)cc1 do in these assays?
Pf growth 48h: 72%; Cycloheximide cs: 23; SARS PLpro yeast: 0%; Shiga inhibitor: 87*; Pf growth 96h: 56%; AMA1 RON2 block: 7%

Assay outcomes deposited in PubChem BioAssay by National Center for Advancing Translational Sciences (NCATS).
